Reference: PubChem BioAssay (EPA / NIEHS)
Active and inactive are the calls of the source. The calls were made as follows: active = hit-call score of the fitted dose curve at least 0.9, where 1 is the maximum; inactive = score below 0.9.

Columns and labels:
Conditions in all cases: mRNA level, 48 h; actives raise or lower the signal
[1] = read-out: Alpha-fetoprotein (AFP) gene, AFP (gene 174); test: LTEA_HepaRG_AFP: Life Technologies and Expression Analysis (LTEA) Assay for Alpha-fetoprotein (AFP) gene using HepaRG (AID 2283472)
How it was run: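 Human HepaRG cells plated 48 h, then switched to serum-free induction medium and exposed in duplicate for 48 h to 8-point half-log series from 100 uM in 0.5% DMSO. AFP mRNA by qRT-PCR, normalized to ACTB, GAPDH, POLR2A; bidirectional fit versus DMSO.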

BCL2L11 (gene 10018) = test: LTEA_HepaRG_BCL2L11: Life Technologies and Expression Analysis (LTEA) Assay for Bcl-2 (BCL2L11) gene using HepaRG (AID 2283473)
How it was run: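 Read-out is BCL2L11 transcript level by qRT-PCR, normalized to three housekeeping genes and fitted bidirectionally against 0.5% DMSO vehicle. HepaRG cells received chemicals for 48 h in serum-free induction medium, 100 uM down in half-log dilutions.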

[2] = read-out: Apolipoprotein A-V (APOA5) gene, APOA5 (gene 116519); test: LTEA_HepaRG_APOA5: Life Technologies and Expression Analysis (LTEA) Assay for Apolipoprotein A-V (APOA5) gene using HepaRG (AID 2283474)
How it was run: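 Readout is APOA5 transcript level by qRT-PCR on Fluidigm dynamic arrays, normalized to three housekeeping genes. HepaRG cultures received chemicals for 48 h at up to 100 uM (half-log steps, 0.5% DMSO), with gain or loss scored relative to DMSO.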

[3] = read-out: Apoptosis regulator Bcl-2 (Homo sapiens) (UniProt P10415); test: LTEA_HepaRG_BCL2: Life Technologies and Expression Analysis (LTEA) Assay for Bcl-2 gene using HepaRG (AID 2283475)
How it was run: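 Differentiated HepaRG cells in serum-free induction medium were exposed for 48 h to eight half-log concentrations up to 100 uM in 0.5% DMSO, in duplicate. BCL2 mRNA was quantified by TaqMan qRT-PCR normalised to ACTB, GAPDH and POLR2A, with bidirectional fitting versus DMSO.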

[4] = read-out: Bcl-2 (BID) gene, BID (gene 637); test: LTEA_HepaRG_BID: Life Technologies and Expression Analysis (LTEA) Assay for Bcl-2 (BID) gene using HepaRG (AID 2283476)
How it was run: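 Differentiated HepaRG cells in serum-free induction medium were exposed in duplicate for 48 h to eight half-log concentrations up to 100 uM in 0.5% DMSO. BID mRNA was quantified by qRT-PCR, normalized to ACTB, GAPDH and POLR2A.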

Caspase-3 (Homo sapiens) = Caspase-3 (Homo sapiens) (UniProt P42574); test: LTEA_HepaRG_CASP3: Life Technologies and Expression Analysis (LTEA) Assay for cysteine-aspartic acid protease (CASP3) using HepaRG (AID 2283477)
Chain of Caspase-3 (Homo sapiens) (P42574 whole entry, looked up): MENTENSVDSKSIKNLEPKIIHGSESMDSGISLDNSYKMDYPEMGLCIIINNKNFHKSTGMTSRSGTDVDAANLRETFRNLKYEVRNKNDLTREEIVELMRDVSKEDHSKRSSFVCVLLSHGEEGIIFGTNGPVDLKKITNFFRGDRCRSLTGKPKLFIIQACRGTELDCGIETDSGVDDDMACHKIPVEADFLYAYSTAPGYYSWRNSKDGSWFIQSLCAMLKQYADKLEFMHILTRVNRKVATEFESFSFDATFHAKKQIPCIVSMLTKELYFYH
How it was run: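 Read-out is CASP3 mRNA level by TaqMan qRT-PCR in human HepaRG cells after 48 h chemical exposure. Eight half-log concentrations topping at 100 uM were tested in 0.5% DMSO; gain or loss was fitted relative to DMSO.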

[5] = read-out: Cytochrome P450 (CYP1A2), CYP1A2 (gene 1544); test: LTEA_HepaRG_CYP1A2: Life Technologies and Expression Analysis (LTEA) Assay for Cytochrome P450 (CYP1A2) using HepaRG (AID 2283479)
How it was run: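 CYP1A2 transcript induction or loss, quantified by Fluidigm qRT-PCR against three housekeeping genes, was fitted bidirectionally against 0.5% DMSO controls. Human HepaRG cells received eight half-log concentrations from 100 uM over 48 h.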

[6] = read-out: cysteine-aspartic acid protease (CASP8), CASP8 (gene 841); test: LTEA_HepaRG_CASP8: Life Technologies and Expression Analysis (LTEA) Assay for cysteine-aspartic acid protease (CASP8) using HepaRG (AID 2283480)
How it was run: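 Differentiated human HepaRG cells, plated 48 h then switched to serum-free induction medium, were exposed in duplicate for 48 h to 8 half-log concentrations up to 100 uM in 0.5% DMSO. CASP8 mRNA was quantified by qRT-PCR, normalized to ACTB/GAPDH/POLR2A.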

[7] = read-out: Cytochrome P450 (CYP2B6), CYP2B6 (gene 1555); test: LTEA_HepaRG_CYP2B6: Life Technologies and Expression Analysis (LTEA) Assay for Cytochrome P450 (CYP2B6) using HepaRG (AID 2283481)
How it was run: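 HepaRG cells plated 48 h, switched to serum-free induction medium, then dosed 48 h (8 points, half-log from 100 uM, 0.5% DMSO). RNA isolated; CYP2B6 expression measured by qRT-PCR; gain or loss fitted relative to DMSO.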

CYP2C8 (gene 1558) = test: LTEA_HepaRG_CYP2C8: Life Technologies and Expression Analysis (LTEA) Assay for CYP2C8 using HepaRG (AID 2283483)
How it was run: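 Differentiated human HepaRG cells were exposed for 48 h in serum-free induction medium to eight half-log concentrations up to 100 uM in 0.5% DMSO, in duplicate. CYP2C8 mRNA was measured by TaqMan qRT-PCR, normalized to ACTB, GAPDH and POLR2A, and fitted bidirectionally against DMSO.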

CYP2C9 (gene 1559) = test: LTEA_HepaRG_CYP2C9: Life Technologies and Expression Analysis (LTEA) Assay for CYP2C9 using HepaRG (AID 2283484)
How it was run: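 Differentiated human HepaRG cells were exposed 48 h in serum-free induction medium to eight half-log concentrations up to 100 uM in 0.5% DMSO. CYP2C9 mRNA was measured by qRT-PCR, normalized to ACTB, GAPDH and POLR2A, and fitted bidirectionally against DMSO.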

CYP2E1 (gene 1571) = test: LTEA_HepaRG_CYP2E1: Life Technologies and Expression Analysis (LTEA) Assay for CYP2E1 using HepaRG (AID 2283485)
How it was run: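 HepaRG cells in serum-free induction medium exposed 48 h to test chemicals, 8 half-log concentrations up to 100 uM in 0.5% DMSO, duplicate. CYP2E1 mRNA by qRT-PCR, normalized to ACTB, GAPDH, POLR2A; bidirectional fit versus DMSO.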

CYP4A11 (gene 1579) = test: LTEA_HepaRG_CYP4A11: Life Technologies and Expression Analysis (LTEA) Assay for CYP4A11 using HepaRG (AID 2283486)
How it was run: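 HepaRG, 48 h chem exposure, 8 conc (100 uM top, half-log), 0.5% DMSO vehicle; qRT-PCR readout, housekeeping-gene normalized; bidirectional curve fit vs DMSO baseline.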

[8] = read-out: Cytochrome P450 3A4 (Homo sapiens) (UniProt P08684); test: LTEA_HepaRG_CYP3A4: Life Technologies and Expression Analysis (LTEA) Assay for CYP3A4 using HepaRG (AID 2283487)
How it was run: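 In a human hepatic line (HepaRG), duplicate wells were treated 48 h with up to 100 uM chemical in half-log dilutions. Endpoint: CYP3A4 mRNA induction or loss relative to 0.5% DMSO vehicle, by qRT-PCR.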

[9] = read-out: Pro-epidermal growth factor (Homo sapiens) (UniProt P01133); test: LTEA_HepaRG_EGF: Life Technologies and Expression Analysis (LTEA) Assay for Epidermal growth factor (EGF) using HepaRG (AID 2283489)
How it was run: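 HepaRG, 48 h dosing, 100 uM top, half-log x8, 0.5% DMSO. Readout: TaqMan qRT-PCR (Fluidigm array), housekeeping-normalized. Gain or loss of signal fit vs DMSO.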

[10] = read-out: Early growth response protein 1 (EGR1) transcription factor, EGR1 (gene 1958); test: LTEA_HepaRG_EGR1: Life Technologies and Expression Analysis (LTEA) Assay for Early growth response protein 1 (EGR1) transcription factor using HepaRG (AID 2283490)
How it was run: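 Differentiated human HepaRG cells in serum-free induction medium were exposed in duplicate for 48 h to eight concentrations (top 100 uM, half-log steps) in 0.5% DMSO. EGR1 mRNA was quantified by qRT-PCR, normalized to ACTB, GAPDH and POLR2A, and fitted bidirectionally versus DMSO.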

[11] = read-out: Ezrin (EZR), EZR (gene 7430); test: LTEA_HepaRG_EZR: Life Technologies and Expression Analysis (LTEA) Assay for Ezrin (EZR) using HepaRG (AID 2283491)
How it was run: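 Gain or loss of EZR mRNA is scored relative to 0.5% DMSO in human HepaRG cultures treated 48 h with test chemicals in duplicate, eight half-log concentrations from 100 uM.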

[12] = read-out: Cytochrome P450 (CYP24A1), CYP24A1 (gene 1591); test: LTEA_HepaRG_CYP24A1: Life Technologies and Expression Analysis (LTEA) Assay for Cytochrome P450 (CYP24A1) using HepaRG (AID 2283478)
How it was run: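 HepaRG, 48 h chemical exposure, 8-pt half-log CRC from 100 uM, 0.5% DMSO vehicle, duplicates. Endpoint: CYP24A1 mRNA by Fluidigm TaqMan qRT-PCR, normalized ACTB/GAPDH/POLR2A; gain/loss fit vs DMSO.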

[13] = read-out: Cytochrome P450 2C19 (Homo sapiens) (UniProt P33261); test: LTEA_HepaRG_CYP2C19: Life Technologies and Expression Analysis (LTEA) Assay for CYP2C19 using HepaRG (AID 2283482)
How it was run: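 Transcript levels of CYP2C19 were quantified by qRT-PCR after HepaRG cells were treated for 48 hours with test chemicals up to 100 uM (eight half-log concentrations, 0.5% DMSO vehicle). Gain or loss of signal was fitted relative to DMSO.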

[14] = read-out: DNA damage-inducible transcript 3 (DDIT3), DDIT3 (gene 1649); test: LTEA_HepaRG_DDIT3: Life Technologies and Expression Analysis (LTEA) Assay for DNA damage-inducible transcript 3 (DDIT3) using HepaRG (AID 2283488)
How it was run: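 Differentiated human HepaRG cells in serum-free induction medium were exposed in duplicate for 48 h to 8 concentrations (top 100 uM, half-log steps, 0.5% DMSO). DDIT3 mRNA measured by TaqMan qRT-PCR, normalized to ACTB/GAPDH/POLR2A; bidirectional fit versus DMSO.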

Measured: AC50

Chain of Cytochrome P450 2C19 (Homo sapiens) (P33261 whole entry, looked up): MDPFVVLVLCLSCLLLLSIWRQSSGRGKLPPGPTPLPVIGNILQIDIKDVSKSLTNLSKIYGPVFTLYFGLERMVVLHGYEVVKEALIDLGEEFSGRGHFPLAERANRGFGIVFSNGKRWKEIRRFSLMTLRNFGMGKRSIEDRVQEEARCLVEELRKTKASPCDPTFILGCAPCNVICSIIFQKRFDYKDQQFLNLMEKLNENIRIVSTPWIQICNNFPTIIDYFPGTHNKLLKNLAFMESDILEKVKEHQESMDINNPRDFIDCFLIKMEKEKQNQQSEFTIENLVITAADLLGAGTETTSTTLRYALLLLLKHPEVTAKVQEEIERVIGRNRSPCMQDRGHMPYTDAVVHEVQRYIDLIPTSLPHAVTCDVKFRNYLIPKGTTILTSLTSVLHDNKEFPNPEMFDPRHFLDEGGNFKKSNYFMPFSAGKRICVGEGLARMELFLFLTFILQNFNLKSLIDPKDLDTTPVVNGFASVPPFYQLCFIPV
Chain of Cytochrome P450 3A4 (Homo sapiens) (P08684 whole entry, looked up): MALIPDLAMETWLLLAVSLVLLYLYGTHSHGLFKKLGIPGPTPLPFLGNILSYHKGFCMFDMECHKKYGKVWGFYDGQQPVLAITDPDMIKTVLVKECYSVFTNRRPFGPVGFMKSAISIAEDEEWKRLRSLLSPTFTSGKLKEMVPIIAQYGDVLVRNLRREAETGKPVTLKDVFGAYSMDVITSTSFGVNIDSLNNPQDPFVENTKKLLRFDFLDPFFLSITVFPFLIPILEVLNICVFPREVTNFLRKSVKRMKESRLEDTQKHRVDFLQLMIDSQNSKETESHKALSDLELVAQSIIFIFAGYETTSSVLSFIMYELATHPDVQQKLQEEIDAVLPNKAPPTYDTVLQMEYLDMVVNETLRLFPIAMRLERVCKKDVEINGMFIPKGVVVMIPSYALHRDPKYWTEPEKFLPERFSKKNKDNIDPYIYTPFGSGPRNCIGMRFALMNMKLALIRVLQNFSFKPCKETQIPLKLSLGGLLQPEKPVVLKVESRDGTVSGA
Chain of Apoptosis regulator Bcl-2 (Homo sapiens) (P10415 whole entry, looked up): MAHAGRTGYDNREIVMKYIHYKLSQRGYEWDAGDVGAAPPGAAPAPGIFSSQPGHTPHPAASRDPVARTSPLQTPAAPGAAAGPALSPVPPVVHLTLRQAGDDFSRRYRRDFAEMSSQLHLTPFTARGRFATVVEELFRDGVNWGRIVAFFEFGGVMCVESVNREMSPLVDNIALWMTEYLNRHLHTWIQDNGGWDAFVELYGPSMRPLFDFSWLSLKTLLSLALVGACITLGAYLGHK

C[N+](C)(C)CC1CO1 (configuration not stated)
not listed: [12] | [13] | [14]
inactive: all other assays above

CCCCOC(=O)c1ccccc1C(=O)OCc1ccccc1
active: [5] 15.5 µM
not listed: [13] | [14]
inactive: all other assays above

C=CCc1ccc2c(c1)OCO2
not listed: [7] | [10]
inactive: all other assays above

CCC12COCN1COC2
not listed: [14]
inactive: all other assays above

CCCCC(CC)COC(=O)c1ccc(C(=O)OCC(CC)CCCC)c(C(=O)OCC(CC)CCCC)c1 (configuration not stated)
not listed: [10] | [13]
inactive: all other assays above

Cc1ccc(N)c(N)c1
active: [5] 38.3 µM | [7] 50 µM | CYP2E1 (gene 1571) 50 µM
not listed: [12] | [13]
inactive: all other assays above

Cn1cc(-c2ccccc2)c(=O)c(-c2cccc(C(F)(F)F)c2)c1
active: [5] 87.5 µM | [7] 1.09 µM | [13] 4.63 µM | CYP2C8 (gene 1558) 3.59 µM | CYP2C9 (gene 1559) 0.468 µM | CYP2E1 (gene 1571) 11.9 µM | [8] 2.92 µM | [14] 89.8 µM
not listed: [12]
inactive: all other assays above
